# NSD2 inh – NSD2 (human) methyltransferase inhibition. NSD2 peptide methylation, AlphaScreen, 120 min. inhibition, % at 12.5 µM. hit rate 0.54% among 310,000; in the data active means inhibition above about 50%
# Glyco luc inh – N-linked glycosylation inhibition. D54 ERlucT glycosylation luciferase reporter, 24 h; percent of 100 nM tunicamycin response. AID 588692. reporter increase, % at 12.5 µM. hit rate 0.23% among 360,000;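 active means mean luciferase reporter signal, scaled so untreated is 0 and the glycosylation-blocking control 100, at or above a set limit in every replicate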;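 further: luciferase carries N-glycosylation sites so blocking glycosylation raises the light; 0% = median of neutral control wells and 100% = median of 100 nM tunicamycin wells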
# Vif inh – inhibitors of HIV Vif | HEK293T cells, Vif self-association by quenched fluorescence, imaging, 24 h | inhibition, % at 7.49 µM | hit rate 0.35% among 340,000 | AID 602346; in the data active means inhibition above about 50%, passing the limit was not always enough
# ATG4B inhibitor – ATG4B (human) cysteine protease inhibition | AID 504462 | inhibition, % at 8.33 µM | ATG4B cleavage of LC3-PLA2, NBD-HPC fluorescence, 1 h | hit rate 0.51% among 340,000 | Q9Y4P1; in the data active means inhibition above about 40%
# Target sequence (Q9Y4P1 whole entry, looked up): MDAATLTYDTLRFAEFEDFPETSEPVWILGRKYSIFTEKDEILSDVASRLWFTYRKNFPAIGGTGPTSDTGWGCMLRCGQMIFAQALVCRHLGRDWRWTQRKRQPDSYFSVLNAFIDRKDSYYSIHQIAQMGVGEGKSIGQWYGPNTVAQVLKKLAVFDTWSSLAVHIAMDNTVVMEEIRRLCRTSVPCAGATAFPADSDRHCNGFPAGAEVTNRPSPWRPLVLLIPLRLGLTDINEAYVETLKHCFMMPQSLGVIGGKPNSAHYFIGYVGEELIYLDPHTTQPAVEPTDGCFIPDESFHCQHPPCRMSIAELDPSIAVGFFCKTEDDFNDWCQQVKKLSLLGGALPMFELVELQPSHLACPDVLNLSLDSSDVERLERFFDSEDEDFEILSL
# CaV13 ICDI inh – Disruptors of the CACNA1D IQ motif to Ca2+-dependent inactivation inhibitor domain association, primary screening, Förster resonance energy transfer in intact living …; inhibition, % at 12.3 µM; AID 743397; hit rate 0.098% among 340,000; HEK cells, CFP/YFP FRET ICDI-IQ, plate reader, 10 min; percent FRET-ratio fall versus neutral wells;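 active means mean replicate inhibition of at least 30% and at least 1% of replicates passing that level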;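 further: 0% = median of the neutral control wells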
# Pemphigus Ab inh – blocks pemphigus antibody binding to human desmoglein-3; DSG3-coupled beads, scFv-anti-DSG3-GFP binding, flow cytometry; active compounds read low; binding (percent of control), % at 10 µM; hit rate 0.48% among 310,000; AID 588358; P32926;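 active means binding more than 3 SD below its plate's average and above zero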;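 further: hits lower antibody fragment binding to DSG3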
# The depositor's hits bear a star; . = no result shown; + = active, no number; ! = a repeat was not active. Hits are enriched below; roughly 1.9% of the tested compounds scored in any of these assays.
SMILES,NSD2 inh,Glyco luc inh,Vif inh,ATG4B inhibitor,CaV13 ICDI inh,Pemphigus Ab inh
CC1CCN(S(=O)(=O)c2ccc3c(c2)c(=O)c(C(=O)NCc2cccs2)cn3C)CC1,-1,-1,-4,-3,-7,83*
O=C(CSc1n[nH]c(-c2ccco2)n1)Nc1ccccc1F,2,1,7,-12,-3,.
COc1cc2c(cc1OC)C(c1ccccc1)N(C(=O)c1ccccc1F)CC2 (stereo not drawn),1,37*,0,-7,-3,104
CCN(CC)S(=O)(=O)c1cc(NC(=O)COC(=O)Cn2cnc3ccccc32)ccc1C,-3,3,-9,-14,-3,102
COc1ccc(-c2nc(CS(=O)(=O)CC(=O)NCCc3ccccc3)c(C)o2)cc1,2,2,56*,-2,-15,98
O=C(Oc1ccc(OC(=O)N2CCCCC2)cc1)c1ccccc1,-5,2,-5,10,-3,68*
Cc1ccc(C(=O)NC(Cc2c[nH]c3ccccc23)C(=O)O)cc1 (stereo not drawn),-1,1,6,12,-4,104
CC1CCCC(NC(=O)CN(C)S(=O)(=O)c2cnc[nH]2)C1C (stereo not drawn),-2,0,14,-3,-4,102
COC(=O)c1ccc(OCC2c3cc(OC)c(OC)cc3CCN2C(=O)c2ccco2)cc1 (stereo not drawn),-1,-2,69*,-9,-7,98
O=C(CN1CCc2ccccc21)Nc1ccc2c(c1)OCO2,3,-1,4,2,-5,72*
Cc1cccc(NC(=O)CN2C(=O)CSC2=O)c1,-1,2,1,1,-4,104
Cc1ccc(Cn2c(CN3CCOCC3)nc3c2c(=O)[nH]c(=O)n3C)cc1,-1,2,0,8,-5,99
CN(C)c1ccc(C(O)Cc2nc3ccccc3n2C)cc1 (stereo not drawn),1,-11,120*,1,-7,98
COc1ccc(CC(=O)NN2C(=O)c3ccccc3C2=O)cc1,-1,0,-2,1,-5,94
Cc1cc2ccccc2c(=O)n1CC(=O)NCC(=O)N1CCN(c2ccccc2F)CC1,0,1,-1,1,-5,105
O=[N+]([O-])c1ccc(N/N=C/c2ccc(OCc3cccc4ccccc34)cc2)nc1,0,-4,149*,3,-32,102
CN(CC(=O)Nc1ccc(N2CCOCC2)cc1)CC(=O)Nc1ccc(Cl)cc1[N+](=O)[O-],3,0,.,5,-5,99
CC(=O)NC1=C(N(C)C2CCS(=O)(=O)C2)C(=O)c2ccccc2C1=O (stereo not drawn),107*,11,-13,2,-5,112
CCC(CC)Nc1ccc(C(CC(N)=O)NC(=O)Cc2ccc(Br)cc2)cc1[N+](=O)[O-] (stereo not drawn),.,50*,.,-16,-5,104
O=C(CCN1C(=O)C2C3C=CC(C3)C2C1=O)NCCc1ccccc1Cl (stereo not drawn),4,4,6,9,-4,.
CC(C)C(=O)Nc1nnc(CSCc2ccccc2F)s1,2,-1,9,-10,-4,.
c1ccc(-c2nc(-n3ccnc3)nc(-n3ccnc3)n2)cc1,0,27*,-2,-3,-4,.
S=C(NCC1CCCO1)N1CCN(c2ccccc2)CC1 (stereo not drawn),-2,0,3,-2,-11,108
CC1=NOC(=O)/C1=C\c1ccc(-c2cccc(Cl)c2)o1,0,-12,-10,5,.,89
CC(=O)Nc1cccc(C(=O)OCC(=O)NC(=O)Cc2ccccc2)c1,-2,-2,-1,-2,-5,114
SMILES,NSD2 inh,Glyco luc inh,Vif inh,ATG4B inhibitor,CaV13 ICDI inh,Pemphigus Ab inh
CCCc1nnc2n1N=C(c1ccc(OC)c(OC)c1)CS2,.,4,57*,3,-8,105
CC1=C(Nc2ccc(C(=O)O)cc2)C(=O)c2ccccc2C1=O,16,4,35,4,-19,95
COCCNC(=S)N1CCc2cc(OC)c(OC)cc2C1c1cccs1 (stereo not drawn),-3,59*,3,-11,-2,102
COc1ccc(-n2nnnc2SCC(=O)NCCc2ccc(OC)c(OC)c2)cc1,-1,-1,0,-1,.,102
CCN(CC)CCNc1nc2cc(OC)c(OC)cc2c2nc(-c3ccccc3)nn12,1,71*,-34,-25,-5,109
CCCCOc1ccccc1C1C(C(=O)OC)=CN(CC)C=C1C(=O)OC,-56,-5,-17,1,.,104
CCOC(=O)N1CCC(N2C(=O)c3cc(C(=O)NC4CCCCC4)ccc3C2O)CC1 (stereo not drawn),.,-1,-2,-12,38*,111
COc1ccc(C(=O)N2CCN(c3nc(C4CC4)nc4sc(C)c(C)c34)CC2)cc1,-6,-1,-15,30,-3,122
Cc1ccccc1Nc1nc(N)nc(CCl)n1,.,4,104*,4,-32,107
Cc1ccnc(N/C=C(\C#N)c2nc(-c3cccc(Br)c3)cs2)c1,1,-2,91*,-15,.,135
NC(=S)c1cc2ccc(O)cc2oc1=O,8,-1,15,-7,13,113
CCOc1ccc(C2C(C#N)=C(N)SC(N)=C2C#N)cc1OCC,-3,2,9,3,-9,113
O=C1N(c2cccc3ccccc23)C(c2ccccc2)N2CCCN12 (stereo not drawn),-6,1,4,5,-6,130
CCCCCCc1cc2cc(S(=O)(=O)c3ccc(Cl)cc3)c(=O)oc2cc1O,.,-1,12,-4,.,104
COc1ccc(C2=Nn3c(nnc3-c3ccccc3F)SC2)cc1OC1CCOC1 (stereo not drawn),.,20,-2,-2,-6,82*
Cc1ccc(-n2c(C)cc(/C=N/NC(=O)Cn3c4ccccc4c(=O)c4ccccc43)c2C)cc1,-2,0,6,20,+,102
CSc1ncccc1C(=O)Nc1ncc(C)s1,4,4,-4,7,-18,104
CCN=c1scc(-c2ccc3c(c2)NC(=O)CO3)n1N=C1CCCC1,7,-6,54*!,-2,-7,136
CC(=O)C1=C(C)NC(SCC(=O)c2ccc(Cl)cc2Cl)=C(C#N)C1c1ccco1 (stereo not drawn),0,-4,3,-2,-15,77*
CCOc1ccc(C(=O)c2cc3ccc(O)cc3oc2=O)cc1,-1,0,-2,-6,90*,100
O=C(CN1CCN(S(=O)(=O)c2ccc(C(F)(F)F)cc2)CC1)N1CCNC1=O,-2,1,-4,6,-2,112
COc1ccccc1C(=O)N1CCCC(C)(C(=O)NS(=O)(=O)C2CC2)C1 (stereo not drawn),0,1,-1,.,-6,.
CN(C=[N+](C)C)c1cccc2c1C(=O)c1ccccc1C2=O,69*,6,3,4,-6,103
Cc1occc1C(=O)N=Nc1c(O)n(C)c2ccccc12,2,-5,0,6,-19,84*

# Screening results (PubChem BioAssay)
